Data taken from PubChem BioAssay.

Target: Torsin-1A (Homo sapiens) (UniProt O14656)
Assay: torsin A binders from cell lysate, primary screen, small-molecule microarray, wild-type, 635/667 nm (AID 1149)
Conditions: COS7 hTOR1A-WT lysate, 635 nm fluorescence, higher = more signal

Torsin-1A (Homo sapiens), sequence (O14656 whole entry, looked up): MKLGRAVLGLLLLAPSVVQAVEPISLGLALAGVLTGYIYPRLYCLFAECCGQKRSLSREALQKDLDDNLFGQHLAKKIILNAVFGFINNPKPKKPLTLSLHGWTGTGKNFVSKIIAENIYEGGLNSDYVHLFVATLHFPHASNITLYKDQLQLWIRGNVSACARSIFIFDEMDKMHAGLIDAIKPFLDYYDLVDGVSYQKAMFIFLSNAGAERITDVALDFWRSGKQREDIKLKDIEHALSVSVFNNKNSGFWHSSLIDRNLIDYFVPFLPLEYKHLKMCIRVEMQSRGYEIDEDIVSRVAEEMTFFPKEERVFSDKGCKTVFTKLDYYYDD

SMILES	composite z-score
O=C1C[C@]2(c3ccc([N+](=O)[O-])cc3)C(=O)N(C3CC3)c3cc(CO)ccc3[C@H]2N1C1CCCCC1	-0.145
C=C(COC)/C(=C/C[C@@H](OC(C)=O)c1ccccc1OCCO)c1cnc2ccccc2c1	2.53
COCCOC(=O)N1C(=O)[C@@]2(c3cc(C#CC4(O)CCCCCC4)ccc31)[C@H](c1ccc(O)cc1)N1[C@H](c3ccccc3)[C@H](c3ccccc3)OC(=O)[C@H]1[C@@H]2C(=O)N1CCCCCCC1	0.123
C=CCOC(=O)[C@@H]1[C@H]2C(=O)O[C@H](c3ccccc3)[C@H](c3ccccc3)N2[C@H](c2ccc(OCCOC(=O)[C@H]3C[C@H]4C(=O)N[C@@H](CCCCN(C)C)C(=O)N4[C@H]3c3ccc(O)cc3)cc2)[C@@]12C(=O)Nc1ccc(I)cc12	1.18
COC(=O)C[C@H]1O[C@@]2(C[C@@H]1[Si](C)(C)C)C(=O)N(C)c1ccccc12	0.185
C=CCC(OC(C)=O)[C@@H]1[C@@H](N(Cc2cc3ccccc3o2)C(=O)c2cccc3ccccc23)c2cc(OCCCO)ccc2N1C(=O)c1ccc2ccccc2n1 (stereo partly specified)	0.866
COC(=O)[C@@]1(Cc2ccc(OC)cc2)[C@H]2c3cc(C(=O)N4CCCC4)n(CCn4cc([N+](=O)[O-])nc4C)c3C[C@H]2CN1C(=O)c1ccccc1	-0.236
CCCCCC1=C2CNC(CC(C)C)(C(=O)OC)C=C2C(C)C1=O (stereo unspecified)	-0.276
O=C1C=C(c2ccccc2)C(=O)C2=C1CC([C@H]1Oc3ccccc3S(=O)(=O)N3CCC[C@@H]13)=CC2	-0.295
COCCOC(=O)N1C(=O)[C@@]2(c3cc(C#CCC(C(=O)OC)C(=O)OC)ccc31)[C@H](C(=O)Nc1nc3ccccc3s1)[C@H]1C(=O)O[C@H](c3ccccc3)[C@H](c3ccccc3)N1[C@@H]2c1ccc(O)cc1	0.391
C=CCC(OC(C)=O)[C@@H]1[C@@H](N(Cc2ccc(-c3cccc(C(F)(F)F)c3)o2)C(=O)c2ccc(-c3ccccc3)cc2)c2cc(OCCCO)ccc2N1C(=O)c1ccc2ccccc2c1 (stereo partly specified)	-0.756
Cc1ccc(S[C@]2(C(=O)NCCCN(C)C)CC(=O)N(Cc3ccccc3C(F)(F)F)[C@@H]2c2ccc(CO)cc2I)cc1	0.22
CN(C)CCCC[C@@H]1NC(=O)[C@H]2C[C@@H](C(=O)O)[C@@H](c3ccc(O)cc3)N2C1=O	2.77
COCCOC(=O)N1C(=O)[C@@]2(c3cc(C#CCCO)ccc31)[C@H](c1ccc(OCCO)cc1)N1[C@H](c3ccccc3)[C@H](c3ccccc3)OC(=O)[C@H]1[C@@H]2C(=O)N1CCCCCCC1	0.862
CCN(CC)c1ccc(N2CC=CC34O[C@@H]5C=CCCOC(=O)C5[C@H]3C(=O)N(C(C)CO)[C@@H]4C2=O)cc1 (stereo partly specified)	0.0632
CC(C)=CCCC(C)=CC(O)C1C=CC2C(=O)NC(=O)C2N1Nc1ccc(Cl)cc1Cl (stereo unspecified)	-0.0743
COC(=O)[C@@]1(Cc2ccc(F)cc2)[C@H]2c3cc(C(=O)N(C)C)n(CCc4ccc(O)c(O)c4)c3C[C@H]2CN1C(=O)c1ccccc1	0.411
N#Cc1ccc(-c2cccc(=O)o2)cc1	0.435
COC(=O)[C@@]1(Cc2ccccc2)[C@H]2c3cc(C(=O)N(C)C)n(CCO)c3C[C@H]2CN1C(=O)c1ccccc1	-0.212
C=CCOC(=O)[C@H]1[C@@H]2C(=O)O[C@@H](c3ccccc3)[C@@H](c3ccccc3)N2[C@@H](c2ccc(OCCOC(=O)[C@@H]3C[C@@H]4C(=O)N[C@@H](CCCC[N+](C)(C)C)C(=O)N4[C@@H]3c3ccc(O)cc3)cc2)[C@]12C(=O)Nc1ccc(I)cc12	1.16

Target: Torsin-1A (Homo sapiens) (UniProt O14656)
Assay: small-molecule binders of mutant TOR1A in lysate, primary screen, cell lysate, small-molecule microarray, COS7 lysate, 635/667 nm fluorescence (AID 1150);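 note: score pools 667 nm emission and signal to noise measuring lysate protein binding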
Conditions: COS7 hTOR1A mutant lysate, 635 nm fluorescence, higher = more signal

SMILES	composite z-score
CCOC(=O)C[C@H]1[C@H](OC(=O)Cc2ccc3c(c2)OCO3)[C@@H](NC(=O)Cc2ccc(OC)cc2)c2cc(OCCCO)ccc2N1C(=O)Cc1ccc(OC)cc1	0.209
COC(=O)[C@@]1(Cc2ccccc2)[C@H]2c3cc(C(=O)N4CCCC4)n(Cc4ccc(OC)c(OC)c4)c3C[C@H]2CN1C(=O)c1ccccc1	1.18
[N-]=[N+]=Nc1ccccc1C[C@]1(C(=O)N2CCOCC2)N=C(c2ccc(OCCCO)cc2)O[C@H]1c1ccccc1N=[N+]=[N-]	0.946
CC(C)(C)N1CC=CC23O[C@@H]4/C=C\CCCOC(=O)C4[C@H]2C(=O)N(CCCO)[C@@H]3C1=O (stereo partly specified)	0.645
COc1ccc(CCNC(=O)[C@@H]2c3ccccc3C(=O)N(Cc3ccccc3OC)[C@H]2c2ccc(CO)cc2)cc1	0.321
NC(=O)NCC#Cc1ccc2c(c1)[C@]1(C(=O)N2)[C@H](c2ccc(OCCO)cc2)N2[C@H](c3ccccc3)[C@H](c3ccccc3)OC(=O)[C@H]2[C@@H]1C(=O)O	0.141
COc1ccc(C(=O)Nc2ccc3c(c2)[C@@]2(O[C@H](CCO)[C@@H]([Si](C)(C)c4ccc(OC)cc4)[C@@H]2C)C(=O)N3Cc2ccccc2)cc1	0.46
COC(=O)C1=CC(CCCO)=CC(c2cccs2)N(Cc2cc3c(cc2Br)OCO3)C=C1C(=O)OC (stereo unspecified)	1.12
O=C1O[C@H](c2ccccc2)[C@H](c2ccccc2)N2[C@H]1[C@@H](C(=O)O)[C@]1(C(=O)Nc3ccc(C#CCCO)cc31)[C@H]2c1ccc(OCCO)cc1	1.08
CCOC(=O)C[C@H]1[C@H](OC(=O)Cc2ccc3c(c2)OCO3)[C@@H](NC(=O)c2ccc3ccccc3n2)c2cc(OCCCO)ccc2N1C(=O)Cc1ccc(OC)cc1	0.744
O=C(NC1CC1)[C@@H]1c2ccccc2C(=O)N(Cc2cc(C(F)(F)F)cc(C(F)(F)F)c2)[C@H]1c1ccc(CO)cc1	-0.727
C=C(/C(=C/C[C@@H](OC(C)=O)c1cccc(OCCO)c1)c1cnc2ccccc2c1)C(C)C	1.29
O=C1C2C=CC(C(O)c3cccs3)N(Nc3ccc([N+](=O)[O-])cc3)C2C(=O)N1c1ccccc1 (stereo unspecified)	0.303
C[N+](C)(C)CCCC[C@@H]1NC(=O)[C@H]2C[C@@H](C(=O)NCCCCCNC(=O)CS)[C@@H](c3cccc(OCCO)c3)N2C1=O	0.653
COCCOC(=O)N1C(=O)[C@@]2(c3cc(C#CCC(C(=O)OC)C(=O)OC)ccc31)[C@H](c1ccc(O)cc1)N1[C@H](c3ccccc3)[C@H](c3ccccc3)OC(=O)[C@H]1[C@@H]2C(=O)Nc1nc2ccccc2s1	0.479
COC(=O)[C@@]1(Cc2ccc(OC)cc2)[C@H]2c3cc(C(=O)N4CCCC4)n(Cc4c(CO)[nH]cc(C)c4=O)c3C[C@H]2CN1C(=O)c1ccccc1	1.25
O=C1C[C@]2(c3ccc([N+](=O)[O-])cc3)C(=O)N(C3CC3)c3cc(CO)ccc3[C@H]2N1C1CCCCC1	-0.192
C=C(COC)/C(=C/C[C@@H](OC(C)=O)c1ccccc1OCCO)c1cnc2ccccc2c1	2.34

SMILES	composite z-score
COCCOC(=O)N1C(=O)[C@@]2(c3cc(C#CC4(O)CCCCCC4)ccc31)[C@H](c1ccc(O)cc1)N1[C@H](c3ccccc3)[C@H](c3ccccc3)OC(=O)[C@H]1[C@@H]2C(=O)N1CCCCCCC1	0.275
C=CCOC(=O)[C@@H]1[C@H]2C(=O)O[C@H](c3ccccc3)[C@H](c3ccccc3)N2[C@H](c2ccc(OCCOC(=O)[C@H]3C[C@H]4C(=O)N[C@@H](CCCCN(C)C)C(=O)N4[C@H]3c3ccc(O)cc3)cc2)[C@@]12C(=O)Nc1ccc(I)cc12	0.9
COC(=O)C[C@H]1O[C@@]2(C[C@@H]1[Si](C)(C)C)C(=O)N(C)c1ccccc12	0.117
C=CCC(OC(C)=O)[C@@H]1[C@@H](N(Cc2cc3ccccc3o2)C(=O)c2cccc3ccccc23)c2cc(OCCCO)ccc2N1C(=O)c1ccc2ccccc2n1 (stereo partly specified)	-0.661
COC(=O)[C@@]1(Cc2ccc(OC)cc2)[C@H]2c3cc(C(=O)N4CCCC4)n(CCn4cc([N+](=O)[O-])nc4C)c3C[C@H]2CN1C(=O)c1ccccc1	1.75
CCCCCC1=C2CNC(CC(C)C)(C(=O)OC)C=C2C(C)C1=O (stereo unspecified)	-0.207
O=C1C=C(c2ccccc2)C(=O)C2=C1CC([C@H]1Oc3ccccc3S(=O)(=O)N3CCC[C@@H]13)=CC2	-0.495
COCCOC(=O)N1C(=O)[C@@]2(c3cc(C#CCC(C(=O)OC)C(=O)OC)ccc31)[C@H](C(=O)Nc1nc3ccccc3s1)[C@H]1C(=O)O[C@H](c3ccccc3)[C@H](c3ccccc3)N1[C@@H]2c1ccc(O)cc1	0.0756
C=CCC(OC(C)=O)[C@@H]1[C@@H](N(Cc2ccc(-c3cccc(C(F)(F)F)c3)o2)C(=O)c2ccc(-c3ccccc3)cc2)c2cc(OCCCO)ccc2N1C(=O)c1ccc2ccccc2c1 (stereo partly specified)	-0.322
Cc1ccc(S[C@]2(C(=O)NCCCN(C)C)CC(=O)N(Cc3ccccc3C(F)(F)F)[C@@H]2c2ccc(CO)cc2I)cc1	-0.144
CN(C)CCCC[C@@H]1NC(=O)[C@H]2C[C@@H](C(=O)O)[C@@H](c3ccc(O)cc3)N2C1=O	3.27
COCCOC(=O)N1C(=O)[C@@]2(c3cc(C#CCCO)ccc31)[C@H](c1ccc(OCCO)cc1)N1[C@H](c3ccccc3)[C@H](c3ccccc3)OC(=O)[C@H]1[C@@H]2C(=O)N1CCCCCCC1	0.726
CCN(CC)c1ccc(N2CC=CC34O[C@@H]5C=CCCOC(=O)C5[C@H]3C(=O)N(C(C)CO)[C@@H]4C2=O)cc1 (stereo partly specified)	-0.194
CC(C)=CCCC(C)=CC(O)C1C=CC2C(=O)NC(=O)C2N1Nc1ccc(Cl)cc1Cl (stereo unspecified)	0.622
COC(=O)[C@@]1(Cc2ccc(F)cc2)[C@H]2c3cc(C(=O)N(C)C)n(CCc4ccc(O)c(O)c4)c3C[C@H]2CN1C(=O)c1ccccc1	0.92
N#Cc1ccc(-c2cccc(=O)o2)cc1	0.0587
COC(=O)[C@@]1(Cc2ccccc2)[C@H]2c3cc(C(=O)N(C)C)n(CCO)c3C[C@H]2CN1C(=O)c1ccccc1	0.133
C=CCOC(=O)[C@H]1[C@@H]2C(=O)O[C@@H](c3ccccc3)[C@@H](c3ccccc3)N2[C@@H](c2ccc(OCCOC(=O)[C@@H]3C[C@@H]4C(=O)N[C@@H](CCCC[N+](C)(C)C)C(=O)N4[C@@H]3c3ccc(O)cc3)cc2)[C@]12C(=O)Nc1ccc(I)cc12	1.57
